Assay outcomes from PubChem BioAssay.
In the library only some 1.9% were active in any assay of this set; here they are far more common.
p47phox inh – blocks human p47phox regulatory protein of NADPH oxidases. P14598. p47phox/p22phox peptide binding, fluorescence polarization, 2 h. inhibition, % at 24.7 µM. 220,000 tested, 0.53% active;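 active means inhibition above about 30%, limit read from the data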;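 further: 0% = p47phox with labelled peptide and 100% = labelled peptide alone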
Target sequence (P14598 whole entry, looked up): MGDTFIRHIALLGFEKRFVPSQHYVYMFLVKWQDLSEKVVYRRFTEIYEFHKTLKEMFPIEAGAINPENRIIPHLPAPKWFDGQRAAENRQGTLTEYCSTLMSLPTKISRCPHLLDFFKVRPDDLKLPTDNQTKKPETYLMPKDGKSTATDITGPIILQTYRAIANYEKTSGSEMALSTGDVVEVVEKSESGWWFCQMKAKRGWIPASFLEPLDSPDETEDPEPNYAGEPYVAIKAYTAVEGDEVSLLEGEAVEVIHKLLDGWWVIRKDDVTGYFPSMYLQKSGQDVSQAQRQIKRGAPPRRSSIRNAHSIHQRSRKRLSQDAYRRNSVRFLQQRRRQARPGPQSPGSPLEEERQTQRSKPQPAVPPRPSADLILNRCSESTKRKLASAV
EBNA-1 inh – blocks EBNA-1 binding to DNA; EBNA-1 DNA binding, fluorescence polarization; inhibition, % at 14.8 µM; 300,000 tested, 0.34% active; in the data active means inhibition above about 28%
ZTA DNA inh – ZTA (EBV) inhibition in EBNA-1 counter-screen. P03206. ZTA-DNA binding, fluorescence polarization. inhibition, % at 11 µM. 320,000 tested, 0.15% active. AID 2234; in the data active means inhibition above about 33%
aDG glyco act – alpha-DG glycosylation activation | Pro5-aDG cells, alpha-DG glycosylation AlphaScreen (IIH6); 0% Pro5, 100% B10-LARGE cell signal | activation, % at 10 µM | AID 624168 | 360,000 tested, 0.22% active;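 active means activation of at least 8% versus controls, or a plate z-score of at least 8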;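 further: Pro5 are CHO cells carrying HIG-tagged alpha-DG that lacks glycosylation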
NR1D1 modulator – modulates human Rev-erb alpha binding to DNA; P20393; Rev-erbα–FITC-DNA binding, fluorescence polarization, 90 min; activity, % at 10 µM; 370,000 tested, 0.79% active; AID 1259318;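 active means activity above about 14%, limit read from the data; passing the limit was not always enough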;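 further: 0% = DMSO wells with 35 nM protein and 100% = DMSO wells with 750 nM protein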
PG9 binder – binds the HIV-1 gp120 antibody PG9 | TR-FRET gp120-PG9 antibody binding | inhibition, % at 6.7 µM | 360,000 tested, 0.43% active; in the data active means inhibition above about 8.5%
EBNA-1 confirm – EBNA-1 (EBV) inhibition, confirmation; shares compounds with EBNA-1 inh; Recombinant EBNA-1 DBD, Cy5-DNA fluorescence polarization; inhibition, % at 14.8 µM; 830 tested, 35% active;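 active means mean inhibition across replicates above a set limit taken from the earlier primary screen, cut at about 28% in these data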;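 further: plate controls were EBNA-1 protein with DMSO for no effect and wells lacking EBNA-1 for full effect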
ZTA DNA inh trip – blocks Epstein-Barr virus ZTA in triplicate, EBNA-1 counter-screen; shares compounds with EBNA-1 inh; Zta-ZRE DNA binding, Cy5 fluorescence polarization; inhibition, % at 11.1 µM; 830 tested, under 10 active; AID 2328;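 active means mean inhibition over triplicates above a set limit taken from the primary EBNA-1 screen, cut at about 37% in these data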;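 further: purified full length Zta protein with Cy5 labeled ZRE DNA probe; 0% = Zta with DMSO and 100% = wells lacking Zta protein; inhibitors lower polarization by freeing the labeled DNA probe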
Active calls of the source: *; . = no result given.

SMILES	p47phox inh	EBNA-1 inh	ZTA DNA inh	aDG glyco act	NR1D1 modulator	PG9 binder	EBNA-1 confirm	ZTA DNA inh trip
Cc1ccccc1OCc1nnc(SCC(=O)Nc2ccc3nc(SCC(=O)Nc4ccccc4)sc3c2)n1C	-24.4	44.1*	-16.1	-0.1	0.8	1.2	43.0*	12.0
CCC(=O)c1ccc(N2CCN(C(=O)COc3ccc(F)cc3)CC2)c(F)c1	-0.5	28.4*	12.2	-0.1	9.8	-0.2	4.9	9.0
Cc1csc2ncnc(N3CCN(C(=S)Nc4ccc(C(F)(F)F)cc4)CC3)c12	-14.7	46.9*	-4.6	0.0	7.7	2.1	-0.9	-1.5
COC(=O)c1cn(NC(=O)/C=C/c2cc(OC)ccc2OC)c(=O)c2ccccc12	-4.5	42.3*	7.4	-0.4	-4.0	-0.8	13.5	2.2
C[C@H]1[C@@H](C(=O)N2CCCC2)CC(=O)/C(=N/OCc2ccccc2)C[C@@H]1c1ccccc1	.	.	.	.	-0.3	.	.	.
CC(C)C(=O)N1CC[C@H]2[C@H](CCCN2Cc2ccc(F)cc2)C1	.	.	.	.	-1.6	.	.	.
CN(CCOC(=O)c1cc2ccccc2o1)C1CN(Cc2cn(Cc3ccccc3F)nn2)S(=O)(=O)C1 (stereo not given)	.	.	.	.	-1.4	.	.	.
N#Cc1cccc(NC(=O)O[C@@H]2CC[C@@]34CCCN3C(=O)CCC[C@H]4C2)c1	.	.	.	.	2.6	.	.	.
CCC(=O)c1cn(CC(=O)Nc2ccccc2F)c2ccccc12	.	-10.0	-2.8	0.3	5.0	-1.7	.	.
C=CCN1[C@H](C#N)[C@@H](c2ccccc2)[C@H]1CO	.	.	.	.	2.4	.	.	.
O=C1c2c(O)cccc2Cc2cccc(O)c21	.	30.8*	-18.4	0.0	-13.8	-3.0	16.7	10.9
CC(=O)c1cc2c(cc1N/C(=N/S(=O)(=O)c1ccc(C)cc1)c1ccccc1)OCO2	-9.9	-7.1	-2.1	0.0	21.8	0.3	.	.
COC(=O)[C@]12C[C@H](CC(=O)NCc3cccc4ccccc34)C(=O)N(Cc3ccco3)C1=C[C@H](C1CCCC1)O[C@@H]2C	.	.	.	.	1.8	.	.	.
Cn1c2ccccc2c2cnn(CC(=O)Nc3ccccc3Br)c(=O)c21	8.0	32.4*	6.7	0.0	-6.7	-0.1	10.6	-2.3
Cc1ccc(OCC(=O)NC(=S)Nc2cccc(NC(=O)c3ccccc3)c2)cc1	-8.6	28.8*	14.3	-0.1	1.7	-0.8	16.7	-6.2
COCCn1c(=NC(=O)c2ccc(S(=O)(=O)N3CCc4ccccc4C3)cc2)sc2cc(S(N)(=O)=O)ccc21	-22.7	-5.1	-21.7	2.3	-1.6	-4.2	.	.
CC(c1ccccc1)n1cc(C(=O)N2CCCN(Cc3ccccc3)CC2)nn1 (stereo not given)	.	.	.	.	-2.9	.	.	.
COC(=O)[C@]12C[C@H](CC(=O)N3CCCC3)C(=O)N(Cc3cccc4ccccc34)C1=C[C@H](C1CCCC1)O[C@@H]2C	.	.	.	.	3.8	.	.	.
Cc1ccc(S(=O)(=O)N2CCN(C(=S)NCCc3ccccc3)CC2)cc1	-21.2	65.4*	-2.8	0.0	-1.7	-0.5	11.4	-1.6
O=c1oc2ccccc2cc1-c1nc(-c2ccccc2)no1	-4.5	-15.2	-19.9	0.1	.	.	.	.
CCN(CC)S(=O)(=O)c1ccc(C(=O)NNC(=O)c2csc(N3CCOCC3)n2)cc1	.	3.8	1.7	-0.3	-0.9	2.6	.	.
CSc1ccc(C=Nn2c(-c3cc(C)[nH]n3)n[nH]c2=S)cc1	.	.	.	.	5.9	.	.	.
COc1ccc(-c2cc(C(=O)Nc3c(C)nn(Cc4ccccc4Cl)c3C)no2)cc1	-3.1	49.4*	2.3	0.1	-9.0	-1.4	41.0*	-2.6
COc1ccc(/C=C/C(=O)Nc2ccccc2C(F)(F)F)cc1	-10.9	32.5*	8.4	-0.2	-3.3	0.5	21.8	-3.4
CCc1cccc2c1NC1(CCCC1)CC2C (stereo not given)	1.4	-1.6	4.0	0.0	2.8	-0.1	.	.
CN(Cc1ccccc1)S(=O)(=O)c1ccc(Cl)c(C(=O)NCc2ccc3c(c2)OCO3)c1	-5.5	37.3*	10.0	0.4	0.0	1.4	-7.8	4.2
Cn1c(=O)c2c(-c3ccc(OC(F)F)cc3)cc(-c3ccccc3)nc2n(C)c1=O	-16.4	11.9	19.5	.	.	.	.	.
